The values below come from PubChem BioAssay (Tox21).

Results filed as inconclusive are left out. Values without a mark were called inactive. The source made the active and inactive calls. Unless noted, the call rests on the fitted dose curve; in most records, active means well fitted curve in the direction sought with a large enough effect in the repeat runs; inconclusive means weak or mixed curves; inactive means no such curve, though single readings can be large; an effect the other way counts as inactive or inconclusive.

Experiment [1] is described as follows: qHTS assay to identify small molecule agonists of the vitamin D receptor (VDR) signaling pathway - cell viability counter screen (AID 743224). Further: series mostly up to about 63 µM; nearly all actives have a fitted effect of over 50% in size. In short, it runs like this:
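Plated VDR-bla cells (4 h, 37C) received compound, incubated 16 h, then LiveBLAzer substrate 2 h RT; CellTiter-Glo added afterwards, luminescence read at 30 min.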

A short description of experiment [2]: qHTS assay to identify small molecule antagonists of the vitamin D receptor (VDR) signaling pathway - cell viability counter screen (AID 743225). Further: nearly all actives have a fitted effect of over 50% in size. In short, it runs like this: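 Parallel cytotoxicity test: VDR-UAS-bla HEK 293T, 3 nM (final) 1-alpha,25-dihydroxyvitamin D3 with test compound, 16 h, 37C. Endpoint is CellTiter-Glo luminescence in the same wells.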

A short description of experiment [3]: qHTS assay to identify small molecule agonists of the NFkB signaling pathway - cell viability counter screen (AID 1159515; calls by dose curve; further: series mostly up to about 61 µM; nearly all actives have a fitted effect of over 55% in size). An outline of the steps:
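Using the same wells as the NFkB reporter read, ME-180 NFkB-bla cells given compounds for 5 hr were assessed for viability via CellTiter-Glo, with luminescence taken after a 30 min room-temperature incubation.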

Experiment [4] in a line: qHTS assay to identify small molecule agonists of the endoplasmic reticulum stress response signaling pathway (AID 1159516; active means well fitted activation curve with a large enough effect in the signal ratio in the repeat runs, not every such curve was filed as active; the % refers to the signal ratio). An outline of the steps: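 An ESRE-bla HeLa cell assay: compounds were pin-transferred from DMSO onto overnight-plated cells and left 5 hr at 37 C. Substrate was then loaded for 2 hr at room temperature before reading fluorescence at 460 nm and 530 nm.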

Experiment [5] in a line: qHTS assay to identify small molecule agonists of the endoplasmic reticulum stress response signaling pathway - cell viability counter screen (AID 1159517; calls by dose curve;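 further: HeLa cells carrying an ER stress response element beta-lactamase reporter; series mostly up to about 61 µM; nearly all actives have a fitted effect of over 50% in size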). An outline of the steps:
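CellTiter-Glo was added to wells already read for beta-lactamase FRET, and luminescence was recorded 30 min later. Cells: ESRE-bla HeLa, 1,500 per well, compound exposure 5 hr at 37 C.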

Experiment [6] in a line: qHTS assay to identify small molecule antagonists of the retinoid-related orphan receptor gamma (ROR-gamma) signaling pathway - cell viability counter screen (AID 1159520). Further: nearly all actives have a fitted effect of over 50% in size. An outline of the steps: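 Tet-on ROR gamma CHO cells (1,000/well) were plated 4 hr, given compounds in DMSO for 2 hr at 37 C, then induced with 1 uM final doxycycline for 16 hr. Viability was read as ATP by CellTiter-Glo luminescence after 30 min.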

The target in experiment [7] is Nuclear receptor ROR-gamma (Homo sapiens) (UniProt P51449). Put plainly: qHTS assay to identify small molecule antagonists of the retinoid-related orphan receptor gamma (ROR-gamma) signaling pathway (AID 1159521). An outline of the steps:
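Decreased RORE-driven luciferase luminescence indicates antagonism. Tet-on RORγ CHO cells received compound, then 1 uM final doxycycline 2 h later; signal read after 16 h incubation.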

A short description of experiment [8]: qHTS assay to identify small molecule agonists of the AP-1 signaling pathway - cell viability counter screen (AID 1159525; calls by dose curve; further: nearly all actives have a fitted effect of over 55% in size). An outline of the steps: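 ME-180 AP-1-bla, 2500 cells/well, Opti-MEM + 0.5% dialyzed FBS; overnight 37 °C; cpd 15-pt titration, 5 h 37 °C; CellTiter-Glo 30 min RT; luminescence read; normalised to TOAB and DMSO controls.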
Experiment [9] in a line: qHTS assay to identify small molecule agonists of the AP-1 signaling pathway (AID 1159526; calls by dose curve).
In experiment [10] the target is Retinoic acid receptor RXR-alpha (Homo sapiens) (UniProt P19793). As to the kind of experiment: qHTS assay to identify small molecule agonists of the RXR signaling pathway (AID 1159527; calls by dose curve; further: nearly all actives have a fitted effect of over 35% in size). An outline of the steps: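 16 hr incubation of compound-treated RXR-alpha-UAS-bla HEK 293T cells (2% charcoal-stripped FBS, 37 C) preceded a 2 hr room-temperature LiveBLAzer FRET substrate step and blue/green fluorescence measurement.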

Experiment [11] can be described thus: qHTS assay to identify small molecule agonists of the RXR signaling pathway - cell viability counter screen (AID 1159529). In short, it runs like this:
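In this parallel viability measure, GeneBLAzer RXR-alpha HEK 293T cells (2% charcoal-stripped FBS) were given a 5 hr preincubation, treated with compounds 16 hr at 37 C, and read by CellTiter-Glo luminescence.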

The nature of experiment [12]: qHTS assay to identify small molecule antagonists of the retinoid acid receptor (RAR) signaling pathway - cell viability counter screen (AID 1159551). Further: nearly all actives have a fitted effect of over 35% in size. An outline of the steps:
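Retinol-stimulated (1 uM final) C3RL4 cells, compound 6 h, 37 C; readout CellTiter-Glo luminescence (ATP) after 30 min RT incubation.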

Experiment [13] can be described thus: qHTS assay to identify small molecule antagonists of the retinoic acid receptor (RAR) signaling pathway (AID 1159552; further: nearly all actives have a fitted effect of over 50% in size). An outline of the steps: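 C3RL4 RARE-luc cells, overnight plating; retinol 1 uM final added right after compound; 6 hr 37 C; luciferase read at 30 min RT.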
Experiment [14] is described as follows: qHTS assay to identify small molecule antagonists of the estrogen related receptor (ERR) signaling pathway from Tox21 library - cell viability counter screen (AID 1224834). Further: nearly all actives have a fitted effect of over 30% in size. An outline of the steps:
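After 17.5 h of compound exposure at 37 C, ERR cells are incubated with CellTiter-Fluor for 30 min and fluorescence intensity serves as the viability measure.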

The target of experiment [15] is Luciferin 4-monooxygenase (Photinus pyralis) (UniProt P08659). As to the kind of experiment: qHTS assay to identify small molecule inhibitors of firefly luciferase (AID 1224835). Further: nearly all actives have a fitted effect of over 25% in size. Further: potency means the concentration at half of the fitted maximal effect. In short, it runs like this: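 Quantitative HTS format; KM concentrations of both substrates. Purified P. pyralis FLuc activity quantified from luminescence images.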
Experiment [16] is described as follows: qHTS assay to identify small molecule agonists of the constitutive androstane receptor (CAR) signaling pathway - cell viability counter screen (AID 1224836). Further: series mostly up to about 92 µM; nearly all actives have a fitted effect of over 45% in size. An outline of the steps:
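Using CellTiter-Fluor, viability of HepG2 cells harbouring hCAR and CYP2B6-2.2kb was measured following 23 h incubation with a 15-concentration compound series plus PK11195 (0.75 uM final).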

The nature of experiment [17]: qHTS assay to identify small molecule antagonists of the constitutive androstane receptor (CAR) signaling pathway - cell viability counter screen (AID 1224837). Further: series mostly up to about 92 µM; nearly all actives have a fitted effect of over 45% in size. An outline of the steps:
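Counter screen run in HepG2-CYP2B6-hCAR cells: 4 hr settle, compound titration (15 concentrations) with 50 nM CITCO, 23 hr at 37 C/5% CO2, CellTiter-Fluor fluorescence.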

The target in experiment [18] is Nuclear receptor subfamily 1 group I member 3 (Homo sapiens) (UniProt Q14994). Put plainly: qHTS assay to identify small molecule antagonists of the constitutive androstane receptor (CAR) signaling pathway (AID 1224838).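 Further: HepG2 cells stably expressing hCAR with CYP2B6 luciferase reporter stimulated by CITCO; nearly all actives have a fitted effect of over 40% in size.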 In short, it runs like this: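 Cell line: HepG2 double-stable for hCAR and CYP2B6-2.2kb reporter. Agonist: CITCO, 50 nM final. Compounds: 15 concentrations, 24 h, 37 C. Detection: ONE-Glo luminescence.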

A short description of experiment [19]: qHTS assay to identify small molecule agonists of the retinoic acid receptor (RAR) signaling pathway (AID 1159553). In short, it runs like this:
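Reporter readout comes from luciferase under RARE control in C3RL4 cells; compound exposure lasts 6 hr at 37 C in 5% CO2, and luminescence is recorded following a 30 min room-temperature incubation with reagent.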

Sequence of Luciferin 4-monooxygenase (Photinus pyralis) (P08659 whole entry, looked up): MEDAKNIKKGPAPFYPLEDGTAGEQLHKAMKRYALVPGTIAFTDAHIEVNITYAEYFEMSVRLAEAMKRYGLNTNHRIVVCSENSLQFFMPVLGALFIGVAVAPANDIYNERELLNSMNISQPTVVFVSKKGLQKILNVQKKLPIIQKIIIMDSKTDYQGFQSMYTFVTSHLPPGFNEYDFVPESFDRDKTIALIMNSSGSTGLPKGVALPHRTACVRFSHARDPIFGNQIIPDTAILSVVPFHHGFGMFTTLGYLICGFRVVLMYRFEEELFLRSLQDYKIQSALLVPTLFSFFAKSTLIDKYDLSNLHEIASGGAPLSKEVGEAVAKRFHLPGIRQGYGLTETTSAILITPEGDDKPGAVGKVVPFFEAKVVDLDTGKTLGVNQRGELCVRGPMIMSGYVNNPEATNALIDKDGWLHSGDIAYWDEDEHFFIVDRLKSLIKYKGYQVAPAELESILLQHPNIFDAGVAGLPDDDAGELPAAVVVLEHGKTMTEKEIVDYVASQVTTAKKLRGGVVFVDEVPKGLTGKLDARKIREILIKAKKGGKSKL
Sequence of Retinoic acid receptor RXR-alpha (Homo sapiens) (P19793 whole entry, looked up): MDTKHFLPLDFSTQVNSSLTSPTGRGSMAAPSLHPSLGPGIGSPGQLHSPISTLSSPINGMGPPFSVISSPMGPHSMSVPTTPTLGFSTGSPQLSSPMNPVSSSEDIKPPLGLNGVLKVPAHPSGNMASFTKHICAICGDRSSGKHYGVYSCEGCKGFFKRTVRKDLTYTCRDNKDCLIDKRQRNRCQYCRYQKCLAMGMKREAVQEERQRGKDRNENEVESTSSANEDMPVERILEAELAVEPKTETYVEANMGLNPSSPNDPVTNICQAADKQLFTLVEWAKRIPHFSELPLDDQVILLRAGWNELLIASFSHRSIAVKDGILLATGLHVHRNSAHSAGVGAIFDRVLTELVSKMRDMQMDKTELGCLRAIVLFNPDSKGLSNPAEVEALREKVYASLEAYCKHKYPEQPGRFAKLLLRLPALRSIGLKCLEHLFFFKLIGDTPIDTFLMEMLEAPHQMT
Sequence of Nuclear receptor subfamily 1 group I member 3 (Homo sapiens) (Q14994 whole entry, looked up): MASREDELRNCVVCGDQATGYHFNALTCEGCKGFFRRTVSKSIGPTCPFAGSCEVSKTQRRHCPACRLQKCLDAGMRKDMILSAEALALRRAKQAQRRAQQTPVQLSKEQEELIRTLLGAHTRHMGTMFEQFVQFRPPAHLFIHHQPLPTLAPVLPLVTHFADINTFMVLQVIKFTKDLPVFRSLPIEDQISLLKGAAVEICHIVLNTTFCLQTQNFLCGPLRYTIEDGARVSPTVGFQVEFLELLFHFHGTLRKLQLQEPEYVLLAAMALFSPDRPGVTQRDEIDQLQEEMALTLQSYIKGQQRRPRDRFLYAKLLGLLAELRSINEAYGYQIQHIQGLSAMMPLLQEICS

As for `c1ccc(B(c2ccccc2)c2ccccc2)cc1`, the outcome in experiment [1], in experiment [2], in [3], in experiment [4], in [5] and in [6] was inactive. For the same compound, the outcome in experiment [7], in experiment [8], in experiment [9], in experiment [11], in experiment [12] and in experiment [13] was inactive. Also, the outcome in [14], in experiment [16] and in experiment [17] was inactive. The Potency result in experiment [10] and in experiment [18] was “inactive” in each case. Also, in experiment [15], the Potency was 31.7 µM (active).

Regarding `CC(O)CC(C)O` (stereo not drawn), the compound was called inactive in experiment [1], in [2], in experiment [3], in [4], in experiment [6] and in experiment [7]. For the same compound, the call in experiment [8], in experiment [9], in experiment [11], in [12], in experiment [13] and in experiment [14] was inactive. The call in [16] and in [17] was inactive. Moreover, the Potency result in [10], in [15] and in [18] was “inactive” throughout.

`CC(C)[C@H]1CC[C@H](C)C[C@@H]1O`: the result in experiment [1], in experiment [2], in experiment [3], in experiment [4], in experiment [5] and in [6] was inactive. For the same compound, the compound was classed as inactive in [7], in experiment [8], in [9], in experiment [11], in experiment [12] and in [13]. Moreover, the compound was classed as inactive in experiment [14], in experiment [16] and in [17]. In addition, the Potency entry in experiment [10], in experiment [15] and in experiment [18] was “inactive” each time.

For the compound `CC(C)(C)NC[C@H](O)COc1cccc2c1CCCC2=O`, the call in experiment [1], in experiment [3], in experiment [4], in experiment [5], in experiment [6] and in [7] was inactive. The call in experiment [8], in [9], in experiment [11], in experiment [12], in [13] and in [16] was inactive. Also, the compound was called inactive in experiment [17]. For the same compound, the Potency entry in [10], in experiment [19], in experiment [15] and in experiment [18] was “inactive” in each case.

Regarding `C/C=C(\C)C(=O)OCCc1ccccc1`, the compound was called inactive in [1], in experiment [2], in [3], in [4], in experiment [5] and in experiment [6]. For the same compound, the outcome in experiment [7], in experiment [8], in experiment [9], in experiment [11], in experiment [12] and in [13] was inactive. Also, the outcome in experiment [14], in [16] and in experiment [17] was inactive. Moreover, the Potency entry in experiment [10] and in experiment [18] was “inactive” in each case. For the same compound, in experiment [15], the Potency is 7.1 µM (active).
